Activity calls are given as the source filed them. Unless noted, how the calls were made is not given here.

This is an account of results in PubChem BioAssay.

Assay [1] can be described thus: compound effects on lung adenocarcinoma cell viability – A549, calcein-AM fluorescence, 48 h, basal, profiling panel (AID 1162). Further: test concentration not given here. Conditions: higher = more signal.
The nature of assay [2]: compound effects on differentiated 3T3-L1 adipocyte viability – cell-based, 3T3-L1 adipocytes, calcein-AM fluorescence, 48 h, basal, profiling panel (AID 1163). Further: test concentration not given here. The conditions noted are these: 3T3-L1 adipocytes viability, higher = more signal.
A short description of assay [3]: compound effects on hepatocellular carcinoma cell viability – HepG2, calcein-AM fluorescence, 48 h, basal, profiling panel (AID 1164). Further: test concentration not given here. The conditions noted are these: higher = more signal.
Assay [4] can be described thus: compound effects on multiple myeloma cell viability – MM1S, calcein-AM fluorescence, 48 h, basal, profiling panel (AID 1165). Further: test concentration not given here. The conditions noted are these: higher = more signal.
Assay [5] can be described thus: calcein-AM signal in unstimulated myeloma cells – cell-based, calcein-AM fluorescence, 48 h, PK04 Diversity Set, profiling panel (AID 1166).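 Further: cells grown under basal conditions without added stimulus; test concentration not given here.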 The conditions noted are these: RPMI8226 myeloma viability, higher = more signal.
The nature of assay [6]: JC-1 mitochondrial signal, unstimulated HepG2 cells – cell-based, JC-1 fluorescence, 24 h, 100 nL compound, profiling panel (AID 1167). Further: test concentration not given here. The conditions noted are these: HepG2 mitochondrial potential, higher = more signal.
Assay [7] can be described thus: JC-1 mitochondrial signal, unstimulated adipocytes – cell-based, JC-1 fluorescence, 3T3-L1 adipocytes, 24 h, 100 nL compound, profiling panel (AID 1168). Further: test concentration not given here. The conditions noted are these: JC-1 mitochondrial fluorescence, higher = more signal, called active from +8 up or from −8 down.
A short description of assay [8]: JC-1 mitochondrial signal, unstimulated myeloma cells – cell-based, JC-1 fluorescence, RPMI8226, 24 h, 100 nL compound, profiling panel (AID 1169). Further: test concentration not given here. The conditions noted are these: JC-1 mitochondrial potential fluorescence, higher = more signal.
Assay [9] in a line: JC-1 mitochondrial signal, unstimulated MM1S myeloma – cell-based, JC-1 fluorescence, 24 h, 100 nL compound, profiling panel (AID 1170). Further: test concentration not given here. The conditions noted are these: MM1S mitochondrial potential, higher = more signal.
The nature of assay [10]: resazurin metabolic signal in A549 cells – cell-based, resazurin fluorescence, 24 h, PK04 Diversity Set, profiling panel (AID 1171). Further: test concentration not given here. The conditions noted are these: A549 viability, higher = more signal, called active from +8 up or from −8 down. Background: Resazurin is reduced to fluorescent resorufin, in cell work by metabolically active cells.
Assay [11] is described as follows: resazurin metabolic signal in HepG2 cells – cell-based, resazurin fluorescence, 24 h, PK04 Diversity Set, profiling panel (AID 1172). Further: test concentration not given here. The conditions noted are these: HepG2 viability, higher = more signal.
Assay [12] can be described thus: budding yeast growth changes without added modifier – OD600, strain BY4716, 24 h, basal condition, primary screen (AID 1173). The conditions noted are these: S. cerevisiae BY4716 growth, OD600, 24 h; higher = more signal, called active from +8 up or from −8 down.
Assay [13] in a line: viability profiling in MM1S myeloma cells – cell-based, resazurin fluorescence, basal, 24 h, PK04 Diversity Set, profiling panel (AID 1174). Further: test concentration not given here. Conditions: higher = more signal, called active from +8 up or from −8 down.
For assay [14], the target named is Dihydroorotate dehydrogenase (quinone), mitochondrial (Plasmodium falciparum (isolate 3D7)) (UniProt Q08210). Kind of assay: inhibition of P. falciparum DHODH – biochemical, C-terminal His tag, absorbance 600 nm, primary screen (AID 1175).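 Further: recombinant parasite enzyme with a five histidine tag at its C terminus; test concentration not given here.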 Conditions: PfDHODH enzyme, DCIP absorbance 600 nm; higher = more signal, called active from +8 up or from −8 down.
Chain of Dihydroorotate dehydrogenase (quinone), mitochondrial (Plasmodium falciparum (isolate 3D7)) (Q08210 whole entry, looked up): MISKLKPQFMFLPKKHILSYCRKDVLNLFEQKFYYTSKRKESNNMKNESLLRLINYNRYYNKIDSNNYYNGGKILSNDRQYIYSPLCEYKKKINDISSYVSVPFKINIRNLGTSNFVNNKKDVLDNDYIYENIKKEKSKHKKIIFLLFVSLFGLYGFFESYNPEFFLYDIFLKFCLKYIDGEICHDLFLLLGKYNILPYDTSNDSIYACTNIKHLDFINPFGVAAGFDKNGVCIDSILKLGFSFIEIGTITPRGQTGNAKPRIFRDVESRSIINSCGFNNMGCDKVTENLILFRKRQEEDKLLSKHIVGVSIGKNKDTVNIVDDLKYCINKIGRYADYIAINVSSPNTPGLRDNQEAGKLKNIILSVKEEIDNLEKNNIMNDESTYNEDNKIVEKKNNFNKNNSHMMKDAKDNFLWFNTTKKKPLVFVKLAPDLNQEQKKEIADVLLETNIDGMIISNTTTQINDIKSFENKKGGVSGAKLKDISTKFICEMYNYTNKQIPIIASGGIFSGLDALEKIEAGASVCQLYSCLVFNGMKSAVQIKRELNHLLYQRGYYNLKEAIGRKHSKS
Assay [15] is described as follows: inhibition of PAO1 biofilm formation – strain PAO1, LB-PBS medium, absorbance 600 nm, primary screen (AID 1176). Further: test concentration not given here. The conditions noted are these: P. aeruginosa PAO1 growth/biofilm, A600, 12 h; higher = more signal.
Assay [16] can be described thus: growth modulation of vineyard yeast isolate – strain RM11-1a, OD600, basal, 24 h, primary screen (AID 1177).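 Further: cultures grown under basal conditions with no added stressor; test concentration not given here.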 Conditions: S. cerevisiae RM11-1a growth, OD600, 24 h; higher = more signal, called active from +8 up or from −8 down.
The nature of assay [17]: growth of efflux-deficient E. coli DRC39 – strain DRC39, OD650, 24 h, E. coli filamentation inducers, primary screen (AID 1178).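 Further: growth measured as culture turbidity by optical density at 650 nm; test concentration not given here.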 The conditions noted are these: E. coli DRC39 acrAB, higher = more signal, called active from +8 up or from −8 down.
A short description of assay [18]: growth of efflux-deficient E. coli DRC39 – strain DRC39, OD650, 48 h, E. coli filamentation inducers, primary screen (AID 1179).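 Further: screen aims at cell division blockers that make cells filament.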 Conditions: E. coli DRC39 delta-acrAB growth, higher = more signal, called active from +8 up or from −8 down.
Assay [19] in a line: viability profiling in RPMI8226 myeloma cells – cell-based, resazurin fluorescence, basal, 24 h, PK04 Diversity Set, profiling panel (AID 1180).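 Further: RPMI8826 multiple myeloma cell line at 5000 cells per well; test concentration not given here.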 Conditions: higher = more signal.
In assay [20] the target is E3 ubiquitin-protein ligase XIAP (Homo sapiens) (UniProt P98170). Kind of assay: small molecules binding XIAP protein – biophysical, small-molecule microarray, fluorescence 635 nm, primary screen (AID 1181).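 Further: score merges 667 nm emission and signal to noise over triplicate slides.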 Conditions: higher = more signal.
Chain of E3 ubiquitin-protein ligase XIAP (Homo sapiens) (P98170 whole entry, looked up): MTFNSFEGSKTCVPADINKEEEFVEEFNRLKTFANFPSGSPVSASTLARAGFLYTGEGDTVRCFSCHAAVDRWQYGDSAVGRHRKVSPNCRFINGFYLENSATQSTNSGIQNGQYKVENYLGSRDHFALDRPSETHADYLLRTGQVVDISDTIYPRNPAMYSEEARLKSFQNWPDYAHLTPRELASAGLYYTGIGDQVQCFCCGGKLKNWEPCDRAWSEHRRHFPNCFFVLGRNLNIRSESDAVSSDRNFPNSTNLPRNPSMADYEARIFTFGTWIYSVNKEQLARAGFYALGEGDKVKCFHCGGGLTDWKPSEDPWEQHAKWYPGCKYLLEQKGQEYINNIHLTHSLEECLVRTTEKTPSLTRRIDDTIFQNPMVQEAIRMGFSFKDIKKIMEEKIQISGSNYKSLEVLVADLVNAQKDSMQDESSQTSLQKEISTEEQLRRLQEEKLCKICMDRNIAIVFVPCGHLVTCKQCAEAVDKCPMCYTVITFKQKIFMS

With `CCOC(=O)C[C@H]1[C@H](OC(=O)c2ccccc2-c2ccccc2)[C@@H](NC(=O)c2ccccc2)c2cc(OCCCO)ccc2N1C(=O)c1ccccc1`, the z-score in [1] is -0.164; in assay [2] it was -0.603; in assay [3], -0.56; in assay [4] it was -0.162; in assay [5] it was -0.559; in assay [6], -0.127. The z-score in assay [7] is -0.0812 (inactive); in [8] it was -0.485; in [9], 0.318; in [10], -0.336 (inactive); in assay [11] it was -0.632; in [12], 0.474 (inactive). Also, the z-score in assay [13] is -0.287 (inactive); in assay [15], -0.0582 (inactive); in assay [16] it was 0.383 (inactive); in assay [17], -0.536 (inactive); in assay [18], -0.508 (inactive); in assay [19], -0.0741. In addition, the values for the composite z-score in [14] and in assay [20] were 0.374 (inactive) and 0.0871, respectively.
As to `CCCCCCCCCCC(O)C1C=CC2C(=O)N(C)C(=O)C2N1Nc1cc(OC)c(OC)c(OC)c1` (stereo not given), the z-score in [1] was -2.12; in [2] it was -0.555; in assay [3] it was -3.26; in assay [4], -3.8; in assay [5], -4.07; in assay [6], -0.993. The z-score in [7] was 0.485 (inactive); in assay [8] it was -0.913; in assay [9], -2.12; in assay [10], -1.38 (inactive); in [11], -2.36; in [12], -1.36 (inactive). The z-score in [13] is -3.17 (inactive); in assay [15] it was 0.971 (inactive); in assay [16], 0.439 (inactive); in assay [17], -0.875 (inactive); in [18], -1.12 (inactive); in assay [19] it was -3.54. Further, the composite z-score in assay [14] was -1.3 (inactive); in assay [20], -0.182.
Consider `COc1cc(NN2C(C(O)c3ccc(I)cc3)C=CC3C(=O)N(c4ccccc4)C(=O)C32)cc(OC)c1OC` (stereo not given), for which the z-score is -0.844 in assay [1]; -0.294 in assay [2]; -0.683 in assay [3]; -0.344 in assay [4]; -1.4 in assay [5]; -1.14 in assay [6]. The z-score in [7] was -1.46 (inactive); in [8] it was -0.786; in assay [9], -1.4; in assay [10], -0.749 (inactive); in assay [11] it was -1.35; in [12], 0.645 (inactive). The z-score in [13] was -0.694 (inactive); in assay [15], 0.835 (inactive); in assay [16], 0.0247 (inactive); in [17], 0.456 (inactive); in [18], 0.176 (inactive); in [19] it was -1.34. The values for the composite z-score in assay [14] and in assay [20] were -0.755 (inactive) and 0.162, respectively.
`COc1ccc(NC(=O)O[C@H]2[C@@H]3OC(=O)[C@H](Cc4cccc(Br)c4)C/C=C/C[C@@H](Cc4cccc(Br)c4)C(=O)O[C@H]3[C@@H](OC)O[C@@H]2CO)cc1`: the z-score is -0.102 in [1]; -0.226 in [2]; 0.323 in assay [3]; -1.14 in [4]; -0.153 in [5]; 1.6 in assay [6]. For the same compound, the z-score in assay [7] is -0.483 (inactive); in [8] it was -0.897; in [9], 0.329; in assay [10], -0.981 (inactive); in assay [11], -0.868; in assay [12], -0.413 (inactive). Further, the z-score was -0.37 (inactive) in assay [13]; 0.47 (inactive) in assay [15]; 0.604 (inactive) in assay [16]; 0.365 (inactive) in assay [17]; 0.855 (inactive) in assay [18]; -0.517 in assay [19]. Besides, the composite z-score in [14] is 0.732 (inactive); in assay [20] it was -0.555.
For `COCCCNC(=O)[C@@]1(Sc2ccc(C)cc2)CC(=O)N(C(C)C)[C@@H]1c1ccc(CO)cc1I`, the z-score is 0.781 in [1]; 1.74 in assay [2]; -1.16 in [3]; -2.2 in assay [4]; -2.38 in [5]; 0.544 in assay [6]. The z-score in [7] is -0.0068 (inactive); in [8], -0.205; in assay [9], -2.75; in [10], 0.534 (inactive); in assay [11], -0.312; in [12], -3.22 (inactive). The z-score was -2.35 (inactive) in assay [13]; 0.394 (inactive) in assay [15]; -1.82 (inactive) in assay [16]; 0.0841 (inactive) in [17]; -0.0194 (inactive) in [18]; -1.97 in [19]. Besides, the composite z-score in assay [14] is -0.642 (inactive); in [20], -0.37.
As for `COC(=O)[C@@]1(Cc2ccccc2CN=[N+]=[N-])N=C(c2ccc(OCCCO)cc2)O[C@H]1c1ccccc1`, the z-score in assay [1] was -2.84; in [2] it was 0.658; in [3], -4.68; in assay [4] it was -3.57; in assay [5], -4.03; in assay [6] it was -2.06. Also, the z-score in assay [7] was 0.315 (inactive); in assay [8] it was -1.01; in assay [9] it was -2.53; in assay [10], -2.6 (inactive); in assay [11] it was -2.6; in assay [12], 0.797 (inactive). Also, the z-score in [13] is -5.44 (inactive); in assay [15], 1.83 (inactive); in assay [16], 2.81 (inactive); in [17], 0.759 (inactive); in assay [18] it was -0.783 (inactive); in [19], -6.08. Also, the results for the composite z-score in assay [14] and in assay [20] were 1.09 (inactive) and 0.162, respectively.
For `CN(C)C(=O)[C@@]1(CCC(=O)OC(C)(C)C)N=C(c2ccc(OCCCO)cc2)O[C@H]1c1ccccc1CN=[N+]=[N-]`, the z-score was -0.286 in assay [1]; -0.607 in assay [2]; 0.423 in assay [3]; -0.124 in assay [4]; -0.389 in assay [5]; 0.628 in assay [6]. The z-score is -0.682 (inactive) in assay [7]; -1.18 in assay [8]; -0.496 in [9]; 1.19 (inactive) in [10]; 0.891 in assay [11]; 0.481 (inactive) in assay [12]. Besides, the z-score is -1.19 (inactive) in assay [13]; 0.317 (inactive) in [15]; -0.0065 (inactive) in [16]; 0.364 (inactive) in assay [17]; 0.98 (inactive) in assay [18]; 0.885 in assay [19]. Also, the composite z-score in [14] is -0.261 (inactive); in assay [20], -0.0272.
With `C=C(CCCC)C(=O)CC[C@@H](OC(=O)c1cccnc1)c1ccc(OCCO)cc1`, the z-score was 0.67 in [1]; 0.866 in assay [2]; 0.376 in [3]; -3.34 in assay [4]; -2.89 in assay [5]; -0.279 in assay [6]. The z-score in assay [7] was -0.188 (inactive); in assay [8], -0.673; in assay [9], -0.652; in assay [10], 0.116 (inactive); in [11] it was -0.211; in assay [12], -2.75 (inactive). Moreover, the z-score in assay [13] is -1.43 (inactive); in [15], 0.543 (inactive); in assay [16] it was -0.208 (inactive); in assay [17], -0.566 (inactive); in [18], -0.547 (inactive); in assay [19], -2.52. Moreover, the composite z-score in [14] was -2.9 (inactive); in assay [20] it was 0.0542.
With `O=C1[C@@]23C=C(Br)[C@H](C[C@@H]2COC3)[C@@]12CO2`, the z-score in [1] was -0.0321; in assay [2], -1.05; in assay [3] it was -0.493; in [4] it was -2.27; in assay [5], -1.1; in assay [6], -1.73. The z-score in assay [7] was 0.281 (inactive); in [8], -0.213; in assay [9] it was -0.809; in assay [10] it was -0.252 (inactive); in assay [11] it was -0.198; in assay [12], -0.237 (inactive). Moreover, the z-score in assay [13] was -0.402 (inactive); in [15], 0.224 (inactive); in assay [16] it was 0.254 (inactive); in assay [17], -0.417 (inactive); in [18], -0.0396 (inactive); in [19] it was -0.373. In addition, the composite z-score is 0.571 (inactive) in assay [14] and -0.102 in assay [20].
